Test results published in PubChem BioAssay (Tox21).
“And” between values parts separate entries of the source, which are not always exact repeats. Equal entries are not always repeated. Inconclusive results are not listed. A call without a number means that no potency is given here. The source made the active and inactive calls. Unless noted, the call rests on the fitted dose curve.

Assays:
[1] = qHTS assay to identify small molecule agonists of the sonic hedgehog signaling (Shh) pathway (AID 1259368); details: NIH/3T3 Gli1-Luc reporter, luciferase, 24 h; series mostly up to 92.4 µM;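 further: NIH/3T3-derived 3T3Gli1-Luc cells carrying a stable Gli1-driven firefly luciferase reporter; nearly all actives have a fitted effect of over 15% in size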
Summary of the method: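 Following a 24 hr incubation with DMSO-dissolved compounds at 37 C, 5% CO2, Gli1-Luc NIH/3T3-derived cells received luciferase reagent for 30 min at room temperature prior to luminescence measurement.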

[2] = target: Estrogen receptor beta (Homo sapiens) (UniProt Q92731); experiment: qHTS assay to identify small molecule agonists of the estrogen receptor beta (ER-beta) signaling pathway (AID 1259377; active means well fitted activation curve with a large enough effect in the signal ratio in the repeat runs, not every such curve was filed as active; the % refers to the signal ratio); details: ER-beta-UAS-bla HEK293T, beta-lactamase FRET ratio, 16 h; series mostly up to 92.4 µM
Chain of Estrogen receptor beta (Homo sapiens) (Q92731 whole entry, looked up): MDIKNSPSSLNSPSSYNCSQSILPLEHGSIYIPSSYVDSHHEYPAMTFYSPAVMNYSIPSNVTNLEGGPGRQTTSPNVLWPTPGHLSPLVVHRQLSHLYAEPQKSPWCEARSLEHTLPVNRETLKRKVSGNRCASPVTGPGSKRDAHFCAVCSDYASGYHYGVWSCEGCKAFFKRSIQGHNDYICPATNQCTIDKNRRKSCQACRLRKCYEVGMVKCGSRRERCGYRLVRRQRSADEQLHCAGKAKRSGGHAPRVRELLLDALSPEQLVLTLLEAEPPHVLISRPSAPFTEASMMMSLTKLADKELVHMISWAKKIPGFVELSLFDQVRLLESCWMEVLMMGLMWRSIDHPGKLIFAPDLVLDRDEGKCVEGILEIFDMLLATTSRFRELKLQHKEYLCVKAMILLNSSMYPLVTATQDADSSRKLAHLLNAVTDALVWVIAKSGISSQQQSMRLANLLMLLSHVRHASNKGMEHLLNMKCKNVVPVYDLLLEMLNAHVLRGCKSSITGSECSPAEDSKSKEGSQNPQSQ
Summary of the method: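 Beta-lactamase reporter readout: fluorescence of LiveBLAzer B/G FRET substrate after 2 h at room temperature, following 16 h compound treatment of ER-beta-UAS-bla HEK293T cells at 37C in 2% charcoal-stripped FBS medium.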

[3] = qHTS assay to identify small molecule agonists of the androgen receptor (AR) signaling pathway in the presence of an antagonist - cell viability counter screen (AID 1259379; active means well fitted curve in the direction sought with a large enough effect in the repeat runs; an effect the other way counts as inactive or inconclusive; further: nearly all actives have a fitted effect of over 25% in size; further: potency means the concentration at half of the fitted maximal effect); details: MDA-kb2 viability, CellTiter-Fluor, 16 h; series mostly up to 92.4 µM
Summary of the method: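 Each compound was tested at 15 concentrations on MDA-kb2 cells in the presence of 3.0uM nilutamide. Viability was measured by CellTiter-Fluor fluorescence after a 16 hr incubation at 37C in a CO2-free atmosphere.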

[4] = qHTS assay to identify small molecule agonists of the estrogen receptor beta (ER-beta) signaling pathway - cell viability counter screen (AID 1259380; active means well fitted curve in the direction sought with a large enough effect in the repeat runs; an effect the other way counts as inactive or inconclusive; further: nearly all actives have a fitted effect of over 30% in size; further: potency means the concentration at half of the fitted maximal effect); details: ER-beta-bla HEK293T viability, CellTiter-Glo luminescence, 16 h; series mostly up to 92.4 µM
Summary of the method: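 Compounds dissolved in DMSO were pin-transferred onto ER-beta-UAS-bla HEK293T cells that had settled 6 hr, and exposure ran 16 hr at 37C. Following the reporter read, CellTiter-Glo luminescence after 30 min at room temperature indicated cytotoxicity.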

[5] = qHTS assay to identify small molecule antagonists of the estrogen receptor beta (ER-beta) signaling pathway - cell viability counter screen (AID 1259382; active means well fitted curve in the direction sought with a large enough effect in the repeat runs; an effect the other way counts as inactive or inconclusive; further: nearly all actives have a fitted effect of over 55% in size; further: potency means the concentration at half of the fitted maximal effect); details: ER-beta-UAS-bla HEK293T viability, CellTiter-Glo luminescence, 16 h; series mostly up to 92.4 µM
Summary of the method: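 CellTiter-Glo ATP luminescence measured after the LiveBLAzer read in the same wells; ER-beta-UAS-bla HEK293T cells, 16 hr compound treatment with 1nM 17-beta-estradiol agonist at 37C, 5% CO2.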

[6] = target: Estrogen receptor (Homo sapiens) (UniProt P03372); experiment: qHTS assay to identify small molecule agonists of the estrogen receptor alpha (ER-alpha) signaling pathway in the presence of an antagonist (AID 1259383); details: VM7Luc4E2 cells, ERE-luciferase, +ICI-182,780, 22 h; series mostly up to 92.4 µM; further: top concentration of the series differs between compounds; nearly all actives have a fitted effect of over 15% in size
Chain of Estrogen receptor (Homo sapiens) (P03372 whole entry, looked up): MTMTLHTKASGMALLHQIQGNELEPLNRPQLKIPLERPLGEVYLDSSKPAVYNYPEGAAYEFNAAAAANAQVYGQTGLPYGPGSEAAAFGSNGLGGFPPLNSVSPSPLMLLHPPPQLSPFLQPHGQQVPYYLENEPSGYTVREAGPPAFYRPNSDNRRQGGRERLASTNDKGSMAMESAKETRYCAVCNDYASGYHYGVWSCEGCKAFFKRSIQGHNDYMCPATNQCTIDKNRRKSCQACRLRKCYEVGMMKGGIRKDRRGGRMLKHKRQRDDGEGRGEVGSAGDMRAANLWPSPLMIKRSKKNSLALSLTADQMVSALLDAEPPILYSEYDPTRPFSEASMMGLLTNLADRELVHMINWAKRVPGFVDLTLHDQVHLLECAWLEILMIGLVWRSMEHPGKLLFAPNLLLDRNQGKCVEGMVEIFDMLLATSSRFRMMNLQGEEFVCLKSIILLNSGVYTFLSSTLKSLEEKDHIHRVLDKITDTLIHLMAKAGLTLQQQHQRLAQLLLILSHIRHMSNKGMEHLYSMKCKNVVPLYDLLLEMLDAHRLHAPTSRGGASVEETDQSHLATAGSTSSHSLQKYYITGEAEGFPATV
Summary of the method: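 Luminescent ERE-luciferase reporter, VM7Luc4E2 cells (endogenous ER-alpha); 10.0nM ICI-182,780 final; 15-point compound titration; 22hr at 37C; ONE-Glo, 30min RT.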

[7] = target: Estrogen receptor beta (Homo sapiens) (UniProt Q92731); experiment: qHTS assay to identify small molecule antagonists of the estrogen receptor beta (ER-beta) signaling pathway (AID 1259378; active means well fitted inhibition curve with a large enough effect in the signal ratio in the repeat runs, not every such curve was filed as active; the % refers to the signal ratio; further: potency means the concentration at half of the fitted maximal effect); details: ER-beta-UAS-bla HEK293T, beta-lactamase FRET ratio, 16 h; series mostly up to 92.4 µM
Summary of the method: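 Antagonist mode: compounds added to beta-lactamase reporter HEK293T ER-beta-UAS cells stimulated with E2 (1nM final), 16 hr at 37C. LiveBLAzer B/G FRET substrate, 2 hours room temperature, fluorescence read-out.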

[8] = target: Androgen receptor (Homo sapiens) (UniProt P10275); experiment: qHTS assay to identify small molecule agonists of the androgen receptor (AR) signaling pathway in the presence of an antagonist (AID 1259381); details: MDA-kb2 MMTV-luciferase, AR agonist + nilutamide, 16 h; series mostly up to 92.4 µM; further: nearly all actives have a fitted effect of over 15% in size; further: potency means the concentration at half of the fitted maximal effect
Chain of Androgen receptor (Homo sapiens) (P10275 whole entry, looked up): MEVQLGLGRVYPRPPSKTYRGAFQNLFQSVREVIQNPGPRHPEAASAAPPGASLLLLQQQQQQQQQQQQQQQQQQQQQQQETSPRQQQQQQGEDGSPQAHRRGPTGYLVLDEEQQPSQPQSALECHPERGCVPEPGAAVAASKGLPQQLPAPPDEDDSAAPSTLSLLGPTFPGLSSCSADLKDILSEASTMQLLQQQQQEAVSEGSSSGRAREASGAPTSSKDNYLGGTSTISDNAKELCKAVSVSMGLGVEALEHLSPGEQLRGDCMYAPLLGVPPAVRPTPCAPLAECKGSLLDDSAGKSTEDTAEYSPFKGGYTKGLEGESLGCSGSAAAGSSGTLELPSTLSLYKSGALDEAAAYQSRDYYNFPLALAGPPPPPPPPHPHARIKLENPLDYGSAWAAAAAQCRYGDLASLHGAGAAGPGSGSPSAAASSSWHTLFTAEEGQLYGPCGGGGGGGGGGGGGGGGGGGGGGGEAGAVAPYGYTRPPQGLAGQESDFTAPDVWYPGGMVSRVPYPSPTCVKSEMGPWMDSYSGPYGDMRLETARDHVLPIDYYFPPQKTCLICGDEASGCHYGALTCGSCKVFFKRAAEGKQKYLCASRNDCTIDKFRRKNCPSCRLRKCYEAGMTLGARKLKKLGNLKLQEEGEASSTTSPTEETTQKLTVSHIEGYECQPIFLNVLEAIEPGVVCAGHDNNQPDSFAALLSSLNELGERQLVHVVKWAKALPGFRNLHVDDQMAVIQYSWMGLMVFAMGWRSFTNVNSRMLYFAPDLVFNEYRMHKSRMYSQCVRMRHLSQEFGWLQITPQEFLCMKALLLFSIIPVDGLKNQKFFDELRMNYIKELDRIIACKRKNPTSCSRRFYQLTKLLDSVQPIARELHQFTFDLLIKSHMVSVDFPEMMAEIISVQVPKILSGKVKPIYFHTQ
Summary of the method: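 Plated MDA-kb2 cells (3,000/well) were pre-incubated 5hr, given nilutamide (3.0uM final) or buffer, then dosed with compounds in DMSO at 15 concentrations. Luciferase activity was quantified by luminescence after 16hr at 37C.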

[9] = qHTS assay to identify small molecule agonists or antagonists of the thyroid stimulating hormone receptor (TSHR) signaling pathway - wild type cell line counter screen (AID 1259384); details: HEK293 wild type, cAMP HTRF counter-screen, hits give high values; series mostly up to 92.4 µM
Summary of the method: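 Counter screen in untransfected Hek293: compounds (15-point titration, triplicate) plus phosphodiesterase inhibitor Ro20-1724 added after 18 h plating; 30 min RT. Intracellular cAMP via competitive d2/cryptate immunoassay, 1 h incubation.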

[10] = qHTS assay to identify small molecule antagonists of the sonic hedgehog signaling (Shh) pathway (AID 1259369); details: NIH/3T3 Gli1-Luc reporter, Shh antagonist, luminescence 24 h; series mostly up to 92.4 µM; further: nearly all actives have a fitted effect of over 45% in size; further: potency means the concentration at half of the fitted maximal effect
Summary of the method: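 Read-out is luminescence from a firefly luciferase gene controlled by the Gli1 response element, in 3T3Gli1-Luc cells pre-incubated 4hr then exposed to compounds and conditioned medium for 24hr.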

Compound | Potency [1] | Potency [2] | Potency [3] | Potency [4] | Potency [5] | Potency [6] | Potency [7] | Potency [8] | outcome [9] | Potency [10]
CC(O)(CS(=O)(=O)c1ccc(F)cc1)C(=O)Nc1ccc(C#N)c(C(F)(F)F)c1 (configuration not stated) | inactive | inactive | inactive | 31.8 µM (active) | 28.3 µM (active) | inactive | – | – | – | –
O=C(CBr)OCc1ccccc1 | inactive | – | inactive | inactive | inactive | inactive | inactive | – | – | –
COc1ccc(-c2ccccc2)cc1NNC(=O)OC(C)C | inactive | inactive | – | 35.8 µM (active) | – | inactive | 63.7 µM (active) | inactive | – | –
Clc1cccc2ccccc12 | inactive | – | inactive | inactive | inactive | – | inactive | – | inactive | –
CCOP(=O)(OCC)O/C(=C/Cl)c1ccc(Cl)cc1Cl | inactive | – | – | inactive | inactive | inactive | – | – | inactive | –
O=C(Nc1ccccc1)Nc1cnns1 | inactive | inactive | inactive | – | inactive | inactive | – | – | inactive | –
Cc1c(F)c(F)c(COC(=O)C2C(/C=C(\Cl)C(F)(F)F)C2(C)C)c(F)c1F (configuration not stated) | inactive | inactive | inactive | – | inactive | inactive | inactive | – | inactive | –
NCCCNCCCN | inactive | inactive | inactive | – | – | – | inactive | inactive | inactive | –
Cc1ccc(-c2c(Cl)nc(C#N)n2S(=O)(=O)N(C)C)cc1 | – | – | 48.5 µM (active) | – | 27.3 µM (active) | inactive | – | inactive | – | 7.69 µM (active)
CS/C(C)=N/OC(=O)N(C)SN(C)C(=O)O/N=C(\C)SC | inactive | inactive | – | – | inactive | inactive | – | inactive | inactive | –
O=C(O)C1(c2ccc3c(c2)OC[C@H](Cc2ccc(-c4ccccc4)cc2)[C@H]3O)CCCC1 | inactive | – | – | 27.3 µM (active) | – | – | – | – | inactive | –
CC(C)N(C(=O)COc1nnc(C(F)(F)F)s1)c1ccc(F)cc1 | inactive | inactive | inactive | – | inactive | inactive | – | – | inactive | –
CN1C[C@H](CNC(=O)OCc2ccccc2)C[C@@H]2c3cccc4c3c(cn4C)C[C@H]21 | inactive | inactive | inactive | – | – | inactive | – | – | inactive | –
CC(C)(C)C(O)C(Oc1ccc(Cl)cc1)n1cncn1 (configuration not stated) | inactive | – | inactive | – | inactive | – | – | – | inactive | –
C=CC(=O)OCC(C)C | – | inactive | inactive | inactive | inactive | inactive | inactive | – | inactive | inactive
OCCCBr | inactive | – | inactive | inactive | inactive | inactive | – | – | – | –

Compound | Potency [1] | Potency [2] | Potency [3] | Potency [4] | Potency [5] | Potency [6] | Potency [7] | Potency [8] | outcome [9] | Potency [10]
CCOC(=O)[C@]1(c2ccccc2)Oc2ccccc2[C@@H]1N | inactive | inactive | – | – | inactive | – | – | – | inactive | –
O=[N+]([O-])c1ccc(F)c([N+](=O)[O-])c1 | inactive | inactive | 27.6 µM (active) | inactive | inactive | inactive | – | – | – | –
NC(=O)C(Cl)(Cl)Cl | inactive | – | inactive | inactive | inactive | inactive | inactive | – | inactive | –
CC(C)(OO)c1ccccc1 | inactive | – | inactive | inactive | inactive | inactive | – | – | inactive | –
CC1CC(CC2CCC(N)C(C)C2)CCC1N (configuration not stated) | inactive | – | 27.8 µM (active) | – | inactive | inactive | – | inactive | inactive | –
O=C(O)C(F)(F)C(F)(F)C(F)(F)C(F)(F)C(F)(F)C(F)(F)C(F)(F)C(F)(F)C(F)(F)F | inactive | – | inactive | 10.9 µM (active) | inactive | inactive | – | – | – | –
CCCN(CCC)c1c([N+](=O)[O-])cc(S(C)(=O)=O)cc1[N+](=O)[O-] | inactive | inactive | inactive | inactive | inactive | inactive | – | – | – | –
O=C1NCN(c2ccccc2)C12CCN(CCCOc1ccc(F)cc1)CC2 | inactive | – | – | – | – | inactive | – | – | – | –
C(=NC1CCCCC1)=NC1CCCCC1 | inactive | inactive | 2.45 µM (active) and 4.86 µM (active) | inactive | inactive | inactive | – | – | inactive | –
C=CC(=O)NCNC(=O)C=C | inactive | – | inactive | – | inactive | inactive | – | 48.6 µM (active) | – | –
COC(=O)C(C)N(C(=O)Cc1ccccc1)c1c(C)cccc1C (configuration not stated) | inactive | – | inactive | 61.1 µM (active) | – | inactive | – | inactive | inactive | –
CCOP(=S)(OCC)SCn1nnc2ccccc2c1=O | inactive | inactive | – | inactive | inactive | inactive | 68.6 µM (active) | – | – | –
Clc1ccc(C(OCCN2CCCCC2)c2ccccc2)cc1 (configuration not stated) | inactive | inactive | – | 18.8 µM (active) | inactive | inactive | inactive | – | – | –
O=[N+]([O-])c1cc(C(F)(F)F)cc([N+](=O)[O-])c1Cl | inactive | – | – | 54.7 µM (active) | – | inactive | – | – | – | –
COc1nn(CSP(=S)(OC)OC)c(=O)s1 | inactive | – | inactive | – | inactive | inactive | – | – | inactive | –
CC(c1ccc(O)cc1)(c1ccc(O)cc1)c1ccc(O)cc1 | inactive | – | – | – | – | inactive | – | – | – | –
